Assay outcomes (PubChem)
Sampled rows, rich in hits. Any-hit rate of the full collection: about 7.3%.
NPC1 prom act: NPC1 promoter activation | Huh7 NPC1 promoter luciferase reporter, 24 h | Potency, µM (top dose mostly 9.22 µM), without a hit: top-dose activation, usual class: activators | actives 2.4% (n = 320,000); note: % of control where 0% means no effect; nearly all actives have a fitted effect of over 60% in size
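Compounds in DMSO were transferred onto Huh7 NPC1-luciferase reporter cells pre-incubated 2 h; after 24 h at 37 °C, Amplite reagent was dispensed and luminescence recorded 10 min later.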
ELG1 genotox: genotoxicity induction in ELG1-luciferase HEK293T cells; actives 1.3% (n = 330,000); Potency, µM (titrated, usually from 46 µM), for the others: top-dose activity change, positive = activation, most hits filed as activators; HEK293T ELG1-luciferase reporter, luminescence, 16 h; AID 504466; note: % of control where 0% means no effect; nearly all actives have a fitted effect of over 60% in size
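16 hr compound incubation (37 °C, 5% CO2) of HEK293T cells carrying luciferase-tagged ELG1; luciferase then measured by ONE-Glo luminescence after 30 min at RT.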
FLuc counter: inhibits or activates purified firefly luciferase, miR-21 counter-screen | purified FLuc, Km substrates, luminescence inhibition | Potency, µM (highest dose often 57.5 µM), without a hit: at the top dose activity change, negative = inhibition, actives largely listed as inhibitors | actives 6.9% (n = 360,000) | P08659;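 note: plate controls were vehicle for no effect and reference inhibitor for full effect; nearly all actives have a fitted effect of over 55% in size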
Target sequence (P08659 whole entry, looked up): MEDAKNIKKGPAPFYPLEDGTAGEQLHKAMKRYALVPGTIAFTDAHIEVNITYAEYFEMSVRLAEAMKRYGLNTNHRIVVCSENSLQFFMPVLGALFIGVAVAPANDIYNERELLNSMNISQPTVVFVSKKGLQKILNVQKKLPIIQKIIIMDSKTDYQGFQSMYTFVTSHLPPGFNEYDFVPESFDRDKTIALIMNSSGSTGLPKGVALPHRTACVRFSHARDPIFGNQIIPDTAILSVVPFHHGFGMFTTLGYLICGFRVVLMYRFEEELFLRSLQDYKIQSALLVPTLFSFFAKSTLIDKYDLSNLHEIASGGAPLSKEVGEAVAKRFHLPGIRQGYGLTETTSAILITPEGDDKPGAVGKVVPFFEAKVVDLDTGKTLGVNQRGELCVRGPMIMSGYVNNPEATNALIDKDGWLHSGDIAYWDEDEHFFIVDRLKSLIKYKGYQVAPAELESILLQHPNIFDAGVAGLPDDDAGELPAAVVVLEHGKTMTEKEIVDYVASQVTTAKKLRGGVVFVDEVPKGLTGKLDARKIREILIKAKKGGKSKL
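Purified P. pyralis luciferase (10nM final) with 10uM D-luciferin and 10uM ATP (Km levels) in 50mM Tris acetate pH 7.5, 10mM Mg acetate, 0.01% Tween-20, 0.05% BSA; qHTS 6-point titration, ~60 µM downward; luminescence read.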
Rab9 prom act: activates the Rab9 promoter. Huh7 Rab9 promoter-luciferase reporter, luminescence, 24 h. Potency, µM (top dose mostly 9.22 µM), for the others: at the highest dose activation, negative = inhibition, actives largely listed as activators. actives 2.8% (n = 320,000). AID 485297; note: % of control where 0% means no effect; nearly all actives have a fitted effect of over 60% in size
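Stable Rab9-luc Huh7, 1500 cells/well, 2 h settle; cmpd in DMSO, 24 h, 37 °C/5% CO2; luciferase reagent 10 min RT; luminescence.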
SMN2 splice up: increases expression of the SMN2 splice variant. AID 1458. actives 2.8% (n = 210,000). HEK293 SMN2-luciferase splicing reporter, luminescence, 30-36 h. Potency, µM (series often up to 46.1 µM), inactives show at the highest dose activity change, positive = activation, hits mostly activators; note: % of control where 0% means no effect; nearly all actives have a fitted effect of over 55% in size
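HEK293 cells carry an SMN2 minigene-luciferase reporter in which exon 7 inclusion puts luciferase in frame. Cells were seeded at 2000 cells/well, attached for 10-12 hours, then exposed to compounds for 30-36 hours at 37C before ONE-Glo luminescence.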
Luc counter: counter-screen: inhibitors of Kinase-Glo firefly luciferase; Q27757; Kinase-Glo luciferase, ATP luminescence, 8 min; Potency, µM (series often up to 38.3 µM), for the others: at the highest dose activity change, negative = inhibition, usual class: inhibitors; actives 0.28% (n = 200,000); AID 1379; note: % is set by controls: 0 for no effect and ±100 for the full control effect; nearly all actives have a fitted effect of over 60% in size
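Kinase-Glo luciferase light output from ATP and luciferin was measured with 10 uM ATP, within the enzyme's linear range. Buffer: 50 mM imidazole pH 7.2, 50 mM KCl, 7 mM MgCl2, 0.01% Tween 20, 0.05% BSA; luminescence read after 8 min at ambient temperature.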
* hit, by the source's call; u = inconclusive; x = not tested or not shown; [ ] = another dose, or the depositor's remark. Calls come from the whole dose curve; as a rule, active = well fitted curve in the direction sought with a large enough effect; inconclusive = small, poorly fitted or top-dose-only effect, or another doubt; inactive = no such curve, though single readings can be large; an effect the other way counts as inactive or inconclusive. Potency is the fitted concentration of half-maximal effect.

SMILES	NPC1 prom act	ELG1 genotox	FLuc counter	Rab9 prom act	SMN2 splice up	Luc counter
O=C(COc1ccc2ccccc2c1)NCCNC(=O)COc1ccc2ccccc2c1	-1%	-8%	10%	-1%	-1%	2%
CNC(=O)c1sc(-c2ccccc2)nc1C	26%	u	u	13%	0%	-11%
COCC(C)Nc1ncnc2c1cnn2-c1ccc(C)c(C)c1 (stereo not drawn)	x	x	6.7µM*	x	x	x
Brc1ccc2oc(-c3ccn[nH]3)cc2c1	2.2µM*	u	3µM*	2.5µM*	x	x
CCOc1ccc(CCNC(=O)Cn2nc(CC)n3c(cc4c(OC)cccc43)c2=O)cc1OCC	x	x	1%	x	16%	x
COc1ccccc1C(=O)NNC(=O)c1ccccc1Br	8%	9%	u	19%	x	x
O=C(NNc1nc2c(F)cccc2s1)C1=COCCO1	0%	1%	1%	3%	3%	0%
O=C(Nc1cccc(F)c1)c1ccc(-c2ccccc2C(F)(F)F)o1	-4%	9%	u	3%	0%	-2%
Cc1ccc(-c2cc(C(=O)NCc3ccccn3)no2)cc1	u	13µM*	17µM*	u	28µM*	-2%
COc1ccccc1C(=O)N=c1sc2c(C)ccc(OC)c2n1C	u	u	15µM*	26%	x	x
COc1cc(NC(=O)c2nnn(CC(=O)Nc3ccccc3)c2N)cc(OC)c1	x	x	5%	x	x	x
COc1ccc(/C=C2\SC(=S)N(CCC(=O)NCCCN3CCOCC3)C2=O)cc1	1%	0%	17µM*	-8%	x	x
O=C(O)c1cccc(N=NN2CCOCC2)c1	30%	9%	u	u	u	-2%
CCn1c(=NC(=O)c2cccc(N3C(=O)CCC3=O)c2)sc2c(C)ccc(OC)c21	-2%	1%	u	0%	x	x
CCCCC[C@]12Cc3cc(OC)c(OC)cc3C(O1)c1c(cc(C)n(-c3ccccc3)c1=O)O2	-2%[1.84 µM]	x	0%[11.5 µM]	-3%[1.84 µM]	x	x
Nc1cc([N+](=O)[O-])cc2oc(-c3ccccc3)cc12	u	u	19µM*	u	x	x
COc1ccc(Nc2ncnc3c2cnn3-c2cccc(C)c2)cc1OC	-1%	0%	-1%	-1%	x	x
FC(F)(F)c1cnc(-c2cnc(-c3ccncc3)nc2)c(Cl)c1	u	2%	u	3.2µM*	24%	2%
Cc1ccc(-c2nnc(COC(=O)c3ccco3)o2)cc1	-5%	13%	13µM*	-2%	x	x
COc1ccc(-c2cc(C(=O)N3CCOCC3)no2)cc1OC	u	u	u	22%	21%	-4%
Cc1cc(C(=O)NC2Cc3ccccc3C2)c(C)o1	2.5µM*	u	21µM*	3.2µM*	x	x
COc1cc(/C=C(/C#N)c2nc3ccccc3c(=O)[nH]2)ccc1O	11%	5%	8.5µM*	6%	5%	-2%
O=C(NCCc1ccccc1)Nc1ccc(Cl)cc1	2.5µM*	u	6.7µM*	3.2µM*	11µM*	2%
COc1ccccc1NC(=O)c1cn(-c2ccccc2)nc1-c1ccccc1	x	x	-12%	x	x	x
NNc1nc(-c2ccccc2)nc2sc3c(c12)CCCC3	3.5µM*	1.3µM*	0.54µM*	2.2µM*	-47%	-9%
SMILES	NPC1 prom act	ELG1 genotox	FLuc counter	Rab9 prom act	SMN2 splice up	Luc counter
COc1cc(C2c3cc4c(cc3C(OC3OC5COC(C)O[C@@H]5C(O)C3O)C3COC(=O)C23)OCO4)cc(OC)c1O (stereo partly drawn)	x	x	x	x	-58%	3%
COc1ccc(C(=O)Nc2ccc(-c3nnn(CC(=O)N4CCN(C(=O)c5ccco5)CC4)n3)cc2)cc1	2%	-7%	13µM*	1%	-13%	-2%
COc1ccc(N=c2sc3ccccc3n2C)cc1	2.5µM*	8.2µM*	6µM*	2.2µM*	u	-3%
O=C(Nc1ccc([N+](=O)[O-])cn1)c1ccc2c(c1)OCO2	u	14%	-6%	1.6µM*	u	-7%
O=C(Nc1ccc2nc(-c3ccc(Br)o3)[nH]c2c1)c1ccco1	u	-1%	5.4µM*	u	-2%	-8%
Clc1ccc(N=C2SCCS2)cc1	27%	9%	u	27%	x	x
CCOC(=O)c1ccc(S(=O)(=O)NNC(=O)c2cccc(N(C)C)c2)cc1	5%	0%	19µM*	18%	15%	6%
O=C(CSc1nc2ccsc2c(=O)n1-c1ccc(Br)cc1)NCc1ccccc1	x	x	-2%	x	x	x
CC(C)c1ccc(C(=O)CSc2ncn[nH]2)cc1	u	u	9.5µM*	u	29%	2%
Cc1ccc(C(=O)OCC(=O)N2CCNC2=O)c(C)c1	u	u	21µM*	u	x	x
O=C1C2=C(Nc3cc([N+](=O)[O-])ccc3N2)O[C@@H]1c1ccc([C@H]2OC3=C(Nc4ccc([N+](=O)[O-])cc4N3)C2=O)cc1	x	x	x	x	10%[9.22 µM]	-5%[7.66 µM]
CCN1CCCC1Cn1c(-c2ccccc2)nc2c(N3CCOCC3)nc(C)nc21 (stereo not drawn)	x	x	x	x	-7%	1%
CCC(C)n1c(=N)c(C(=O)NCc2ccco2)cc2c(=O)n3cc(C)ccc3nc21 (stereo not drawn)	x	x	3%	x	-1%	x
Cc1ccccc1-c1nc2cc(Cl)ccc2c(=O)o1	-4%	0%	-11%	1%	x	x
O=C(NCC(c1cccs1)S(=O)(=O)c1cccs1)c1cccc(F)c1 (stereo not drawn)	x	x	-7%	x	x	x
N#C/C(=C/c1cccnc1)c1ccccc1	4%	4%	-16%	3%	x	x
C/C(=N\Nc1ccc(Cl)c(C(=O)O)c1)c1ccc2c(c1)OCO2	2.2µM*	u	15µM*	1.6µM*	16µM*	4%
Cc1ccc2nc(-c3cccc(NC(=O)c4ccc5c(c4)OCCO5)c3)oc2c1	11%	12%	9.5µM*	5%	-13%	-9%
CSc1nsc2nc(=O)c(/C=C3\C(C)=Nc4ccccc43)c(N)n12	9%	-5%	15µM*	22%	7%	1%
N/C(=N\O)c1ccc(N2CCN(c3ncccc3C(F)(F)F)CC2)nc1	2.2µM*	u	12µM*	2.5µM*	x	x
O=C(N/C(=C/c1ccc2c(c1)OCO2)C(=O)N1CCOCC1)c1cccs1	1%	-1%	0%	-1%	-5%	-2%
CCOC(=O)c1ccccc1NC(=O)c1nn(-c2ccc(C)cc2)c(=O)n(C)c1=O	x	x	0%	x	x	x
